# Experimental data from article PMC7862700, “An all-to-all approach to the identification of sequence-specific readers for epigenetic DNA modifications on cytosine”.
# How the values were obtained:
# Experiment in all cases: DAPPL (digital affinity profiling via proximity ligation, sequencing); 10 mM Tris-HCl pH 7.5, 50 mM NaCl, 1 mM DTT, 4% glycerol, room temperature, 30 min; GST-TFs on glutathione beads, 16-mer random dsDNA library, 0.1% formaldehyde crosslink after washing; high values mean tight binding
# FLI1 = molecular target: T1, FLI1 (Homo sapiens, UniProt Q01543 1-452); settings: protein: recombinant; tags: N-terminal GST; dsDNA, one strand shown
# T1 sequence: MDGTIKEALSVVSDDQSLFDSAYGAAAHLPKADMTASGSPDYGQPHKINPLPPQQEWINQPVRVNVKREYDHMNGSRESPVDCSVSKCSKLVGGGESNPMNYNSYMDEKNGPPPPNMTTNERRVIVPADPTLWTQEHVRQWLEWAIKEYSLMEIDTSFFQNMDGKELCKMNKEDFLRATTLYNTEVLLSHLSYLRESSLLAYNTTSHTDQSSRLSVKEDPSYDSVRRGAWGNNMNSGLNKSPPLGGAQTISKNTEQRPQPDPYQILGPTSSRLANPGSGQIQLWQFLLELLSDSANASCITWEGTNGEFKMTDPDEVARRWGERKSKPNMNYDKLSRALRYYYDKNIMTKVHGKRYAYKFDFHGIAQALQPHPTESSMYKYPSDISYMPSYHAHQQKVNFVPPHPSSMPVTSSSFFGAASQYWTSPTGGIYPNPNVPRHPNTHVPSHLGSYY
# Procedure, shortened: (§1)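 Sequencing on an Illumina NextSeq500 followed washing, crosslinking with 0.1% formaldehyde, proximity ligation (BsaI/T4 ligase, 1 h, 37 °C) and PCR amplification of pools that had been incubated for 30 min at room temperature with 200 nmole of a random double-stranded 16-mer DNA library in Tris/NaCl/DTT/glycerol buffer. Each pool held DNA-barcoded human transcription factors, expressed in yeast as GST fusions and captured on glutathione beads, plus a tag-only sample. Binding signal is a hexamer's read frequency for a factor divided by its frequency in the tag-only sample.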
# ELK1 = molecular target: T2, ELK1 (Homo sapiens, UniProt P19419 1-428); settings: protein: recombinant; tags: N-terminal GST; dsDNA, one strand shown
# T2 sequence: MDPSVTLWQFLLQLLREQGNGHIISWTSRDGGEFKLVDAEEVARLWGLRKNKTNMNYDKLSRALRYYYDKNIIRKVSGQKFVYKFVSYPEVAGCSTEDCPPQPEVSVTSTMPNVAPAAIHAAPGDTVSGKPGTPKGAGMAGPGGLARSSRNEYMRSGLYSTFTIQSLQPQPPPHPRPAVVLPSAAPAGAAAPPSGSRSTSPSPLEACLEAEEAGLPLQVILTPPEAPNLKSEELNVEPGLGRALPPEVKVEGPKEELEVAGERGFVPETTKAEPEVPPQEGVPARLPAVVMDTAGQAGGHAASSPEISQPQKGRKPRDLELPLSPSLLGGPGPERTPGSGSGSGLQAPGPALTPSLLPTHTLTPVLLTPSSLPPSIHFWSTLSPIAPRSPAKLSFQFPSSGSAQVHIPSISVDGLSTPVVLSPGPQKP
# Procedure, shortened: as §1
# GABPA = molecular target: T3, GABPA (Homo sapiens, UniProt Q06546 1-454); settings: protein: recombinant; tags: N-terminal GST; dsDNA, one strand shown
# T3 sequence: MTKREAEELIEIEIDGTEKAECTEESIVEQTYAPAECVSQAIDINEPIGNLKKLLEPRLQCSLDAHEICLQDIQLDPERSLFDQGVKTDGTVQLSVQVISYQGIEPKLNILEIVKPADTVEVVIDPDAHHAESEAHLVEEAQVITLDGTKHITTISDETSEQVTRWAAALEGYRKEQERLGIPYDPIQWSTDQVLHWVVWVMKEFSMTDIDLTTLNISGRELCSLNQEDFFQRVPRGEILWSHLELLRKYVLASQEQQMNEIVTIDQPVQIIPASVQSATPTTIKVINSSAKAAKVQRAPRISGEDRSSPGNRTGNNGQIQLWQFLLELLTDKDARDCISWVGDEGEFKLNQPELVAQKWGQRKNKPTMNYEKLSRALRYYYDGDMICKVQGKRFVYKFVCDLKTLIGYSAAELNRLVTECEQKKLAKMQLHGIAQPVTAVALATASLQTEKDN
# Procedure, shortened: as §1
# ERG = molecular target: T4, ERG (Homo sapiens, UniProt P11308 1-479); settings: protein: recombinant; tags: N-terminal GST; dsDNA, one strand shown
# T4 sequence: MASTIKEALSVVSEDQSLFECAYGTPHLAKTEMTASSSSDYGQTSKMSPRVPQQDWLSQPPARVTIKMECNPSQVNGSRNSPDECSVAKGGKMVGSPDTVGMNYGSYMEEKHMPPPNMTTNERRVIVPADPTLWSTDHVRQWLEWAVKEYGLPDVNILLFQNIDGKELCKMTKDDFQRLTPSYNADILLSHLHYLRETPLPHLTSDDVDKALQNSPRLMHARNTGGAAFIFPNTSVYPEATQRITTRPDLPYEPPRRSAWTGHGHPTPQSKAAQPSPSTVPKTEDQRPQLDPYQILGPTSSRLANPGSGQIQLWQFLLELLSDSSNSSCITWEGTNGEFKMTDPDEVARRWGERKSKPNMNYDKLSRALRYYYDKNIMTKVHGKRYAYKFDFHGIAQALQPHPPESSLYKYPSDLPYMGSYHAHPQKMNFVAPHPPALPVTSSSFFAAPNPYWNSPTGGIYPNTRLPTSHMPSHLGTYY
# Procedure, shortened: as §1
# ELF1 = ELF1 (Homo sapiens, UniProt P32519 1-619); settings: protein: recombinant; tags: N-terminal GST; dsDNA, one strand shown
# Procedure, shortened: as §1
# EHF = molecular target: T5, EHF (Homo sapiens, UniProt Q9NZC4 1-300); settings: protein: recombinant; tags: N-terminal GST; dsDNA, one strand shown
# T5 sequence: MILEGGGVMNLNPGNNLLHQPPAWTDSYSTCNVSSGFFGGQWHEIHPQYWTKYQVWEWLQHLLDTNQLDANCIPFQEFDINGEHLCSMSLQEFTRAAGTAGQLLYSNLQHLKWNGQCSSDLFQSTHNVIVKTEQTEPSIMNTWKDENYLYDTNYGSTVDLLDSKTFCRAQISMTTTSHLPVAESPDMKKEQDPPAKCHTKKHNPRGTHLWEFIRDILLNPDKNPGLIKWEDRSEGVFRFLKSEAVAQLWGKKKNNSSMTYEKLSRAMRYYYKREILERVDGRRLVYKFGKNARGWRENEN
# Procedure, shortened: as §1
# SPI1 = SPI1 (Homo sapiens, UniProt P17947 1-270); settings: protein: recombinant; tags: N-terminal GST; dsDNA, one strand shown
# Procedure, shortened: as §1
# SPIB = SPIB (Homo sapiens, UniProt Q01892 1-262); settings: protein: recombinant; tags: N-terminal GST; dsDNA, one strand shown
# Procedure, shortened: as §1
# ELK3 = molecular target: T6, ELK3 (Homo sapiens, UniProt P41970 1-407); settings: protein: recombinant; tags: N-terminal GST; dsDNA, one strand shown
# T6 sequence: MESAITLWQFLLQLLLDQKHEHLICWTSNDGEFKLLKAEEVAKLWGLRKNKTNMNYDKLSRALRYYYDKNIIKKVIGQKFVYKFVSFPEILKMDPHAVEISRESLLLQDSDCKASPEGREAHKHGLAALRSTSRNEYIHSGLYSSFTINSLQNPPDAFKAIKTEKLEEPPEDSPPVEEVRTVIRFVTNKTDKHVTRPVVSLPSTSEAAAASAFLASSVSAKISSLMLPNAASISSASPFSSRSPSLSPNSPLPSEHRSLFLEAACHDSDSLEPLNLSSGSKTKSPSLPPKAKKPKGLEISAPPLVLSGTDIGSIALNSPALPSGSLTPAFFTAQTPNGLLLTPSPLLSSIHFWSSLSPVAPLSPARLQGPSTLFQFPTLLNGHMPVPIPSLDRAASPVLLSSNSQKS
# Procedure, shortened: as §1
# FEV = molecular target: T7, FEV (Homo sapiens, UniProt Q99581 1-238); settings: protein: recombinant; tags: N-terminal GST; dsDNA, one strand shown
# T7 sequence: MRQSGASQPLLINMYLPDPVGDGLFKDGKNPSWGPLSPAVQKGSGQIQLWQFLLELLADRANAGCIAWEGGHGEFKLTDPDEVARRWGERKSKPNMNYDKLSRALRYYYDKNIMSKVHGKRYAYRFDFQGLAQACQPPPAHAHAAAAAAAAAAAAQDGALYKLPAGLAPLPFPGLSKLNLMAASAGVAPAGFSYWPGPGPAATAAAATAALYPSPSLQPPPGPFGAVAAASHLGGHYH
# Procedure, shortened: as §1
# ETV5 = ETV5 (Homo sapiens, UniProt P41161 1-510); settings: protein: recombinant; tags: N-terminal GST; dsDNA, one strand shown
# Procedure, shortened: as §1
# HSF1 = HSF1 (Homo sapiens, UniProt Q00613 1-529); settings: protein: recombinant; tags: N-terminal GST; chain copies: 3; dsDNA, one strand shown
# Procedure, shortened: as §1
# SPIC = molecular target: T8, SPIC (Homo sapiens, UniProt Q8N5J4 1-248); settings: protein: recombinant; tags: N-terminal GST; dsDNA, one strand shown
# T8 sequence: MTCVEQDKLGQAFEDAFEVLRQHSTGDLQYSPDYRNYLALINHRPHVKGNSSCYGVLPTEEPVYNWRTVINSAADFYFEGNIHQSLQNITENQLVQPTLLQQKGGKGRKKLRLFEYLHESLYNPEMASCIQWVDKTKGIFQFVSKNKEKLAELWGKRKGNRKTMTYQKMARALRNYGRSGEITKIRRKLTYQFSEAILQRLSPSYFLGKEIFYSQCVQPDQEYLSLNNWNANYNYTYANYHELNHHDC
# Procedure, shortened: as §1
# ELF4 = ELF4 (Homo sapiens, UniProt Q99607 1-663); settings: protein: recombinant; tags: N-terminal GST; dsDNA, one strand shown
# Procedure, shortened: as §1
# ELK4 = molecular target: T9, ELK4 (Homo sapiens, UniProt P28324-2 1-405); settings: protein: recombinant; tags: N-terminal GST; dsDNA, one strand shown
# T9 sequence: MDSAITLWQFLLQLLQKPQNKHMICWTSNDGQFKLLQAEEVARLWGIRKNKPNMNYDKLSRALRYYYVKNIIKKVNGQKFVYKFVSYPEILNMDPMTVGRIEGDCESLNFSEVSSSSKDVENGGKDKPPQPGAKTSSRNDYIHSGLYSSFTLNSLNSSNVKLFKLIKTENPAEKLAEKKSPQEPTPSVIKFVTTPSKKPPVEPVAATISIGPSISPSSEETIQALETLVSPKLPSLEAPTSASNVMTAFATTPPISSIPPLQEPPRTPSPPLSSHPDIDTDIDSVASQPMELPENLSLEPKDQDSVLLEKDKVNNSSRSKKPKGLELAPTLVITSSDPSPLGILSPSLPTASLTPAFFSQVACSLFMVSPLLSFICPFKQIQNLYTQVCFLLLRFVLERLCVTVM
# Procedure, shortened: as §1
# ETV2 = molecular target: T10, ETV2 (Homo sapiens, UniProt O00321 1-342); settings: protein: recombinant; tags: N-terminal GST; dsDNA, one strand shown
# T10 sequence: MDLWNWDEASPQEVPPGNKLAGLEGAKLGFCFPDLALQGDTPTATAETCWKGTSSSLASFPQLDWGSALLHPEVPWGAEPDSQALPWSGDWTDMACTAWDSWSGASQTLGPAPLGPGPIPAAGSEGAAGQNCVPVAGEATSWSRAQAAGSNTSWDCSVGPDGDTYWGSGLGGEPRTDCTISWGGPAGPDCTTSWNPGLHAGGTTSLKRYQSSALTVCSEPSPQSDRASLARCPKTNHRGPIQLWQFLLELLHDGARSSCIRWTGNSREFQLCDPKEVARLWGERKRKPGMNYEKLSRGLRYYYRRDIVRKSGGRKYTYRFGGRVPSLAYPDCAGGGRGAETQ
# Procedure, shortened: as §1
# ELF3 = molecular target: T11, ELF3 (Homo sapiens, UniProt P78545 1-371); settings: protein: recombinant; tags: N-terminal GST; dsDNA, one strand shown
# T11 sequence: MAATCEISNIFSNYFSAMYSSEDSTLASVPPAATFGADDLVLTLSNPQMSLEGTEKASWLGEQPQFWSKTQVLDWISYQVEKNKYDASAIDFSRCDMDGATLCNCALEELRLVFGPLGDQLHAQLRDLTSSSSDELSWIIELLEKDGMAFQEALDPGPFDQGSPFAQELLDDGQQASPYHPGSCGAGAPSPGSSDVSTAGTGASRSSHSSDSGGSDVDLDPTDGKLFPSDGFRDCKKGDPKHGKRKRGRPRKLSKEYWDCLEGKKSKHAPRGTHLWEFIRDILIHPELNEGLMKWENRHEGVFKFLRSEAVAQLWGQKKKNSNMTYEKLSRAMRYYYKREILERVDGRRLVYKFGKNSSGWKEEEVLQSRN
# Procedure, shortened: as §1
# CRX = CRX (Homo sapiens, UniProt O43186 1-299); settings: protein: recombinant; tags: N-terminal GST; dsDNA, one strand shown
# Procedure, shortened: as §1
# ETV1 = ETV1 (Homo sapiens, UniProt P50549 1-477); settings: protein: recombinant; tags: N-terminal GST; dsDNA, one strand shown
# Procedure, shortened: as §1
# Chain of SPIB (Q01892 whole entry): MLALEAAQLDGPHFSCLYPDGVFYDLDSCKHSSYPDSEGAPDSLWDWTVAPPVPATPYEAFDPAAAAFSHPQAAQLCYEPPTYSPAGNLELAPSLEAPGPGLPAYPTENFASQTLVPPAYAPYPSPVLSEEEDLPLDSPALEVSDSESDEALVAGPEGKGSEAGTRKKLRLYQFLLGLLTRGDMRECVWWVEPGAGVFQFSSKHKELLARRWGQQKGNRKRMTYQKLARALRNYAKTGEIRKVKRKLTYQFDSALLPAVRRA
# Chain of HSF1 (Q00613 whole entry): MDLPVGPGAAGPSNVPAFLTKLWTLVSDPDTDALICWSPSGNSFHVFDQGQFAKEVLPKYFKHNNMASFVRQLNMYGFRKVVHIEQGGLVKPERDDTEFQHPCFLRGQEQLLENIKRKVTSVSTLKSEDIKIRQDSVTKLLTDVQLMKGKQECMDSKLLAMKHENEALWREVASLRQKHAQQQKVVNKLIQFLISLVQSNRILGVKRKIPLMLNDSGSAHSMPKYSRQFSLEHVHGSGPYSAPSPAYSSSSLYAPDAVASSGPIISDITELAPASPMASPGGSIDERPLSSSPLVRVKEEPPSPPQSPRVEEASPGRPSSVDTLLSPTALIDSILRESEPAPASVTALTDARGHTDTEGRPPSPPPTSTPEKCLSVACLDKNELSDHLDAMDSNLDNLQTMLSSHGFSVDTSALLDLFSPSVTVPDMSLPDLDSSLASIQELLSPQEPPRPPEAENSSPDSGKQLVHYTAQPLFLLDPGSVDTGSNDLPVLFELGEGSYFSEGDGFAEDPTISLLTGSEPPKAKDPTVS
# Chain of ELF1 (P32519 whole entry): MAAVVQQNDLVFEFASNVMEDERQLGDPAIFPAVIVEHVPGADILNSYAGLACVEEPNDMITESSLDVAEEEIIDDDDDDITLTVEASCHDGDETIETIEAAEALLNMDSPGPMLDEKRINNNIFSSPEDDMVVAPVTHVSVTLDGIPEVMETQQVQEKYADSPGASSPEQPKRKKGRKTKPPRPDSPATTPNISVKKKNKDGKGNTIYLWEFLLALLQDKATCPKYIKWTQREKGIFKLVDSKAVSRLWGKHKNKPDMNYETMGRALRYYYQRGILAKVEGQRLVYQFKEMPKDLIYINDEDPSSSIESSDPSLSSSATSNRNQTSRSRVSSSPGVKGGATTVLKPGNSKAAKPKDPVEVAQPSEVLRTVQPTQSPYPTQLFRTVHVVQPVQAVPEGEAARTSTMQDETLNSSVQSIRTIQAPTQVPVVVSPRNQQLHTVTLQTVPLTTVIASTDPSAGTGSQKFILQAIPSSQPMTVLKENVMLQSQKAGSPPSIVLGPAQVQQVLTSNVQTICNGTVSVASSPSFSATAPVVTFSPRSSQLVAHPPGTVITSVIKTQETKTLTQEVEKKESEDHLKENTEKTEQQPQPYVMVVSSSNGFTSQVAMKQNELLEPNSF
# Chain of ETV5 (P41161 whole entry): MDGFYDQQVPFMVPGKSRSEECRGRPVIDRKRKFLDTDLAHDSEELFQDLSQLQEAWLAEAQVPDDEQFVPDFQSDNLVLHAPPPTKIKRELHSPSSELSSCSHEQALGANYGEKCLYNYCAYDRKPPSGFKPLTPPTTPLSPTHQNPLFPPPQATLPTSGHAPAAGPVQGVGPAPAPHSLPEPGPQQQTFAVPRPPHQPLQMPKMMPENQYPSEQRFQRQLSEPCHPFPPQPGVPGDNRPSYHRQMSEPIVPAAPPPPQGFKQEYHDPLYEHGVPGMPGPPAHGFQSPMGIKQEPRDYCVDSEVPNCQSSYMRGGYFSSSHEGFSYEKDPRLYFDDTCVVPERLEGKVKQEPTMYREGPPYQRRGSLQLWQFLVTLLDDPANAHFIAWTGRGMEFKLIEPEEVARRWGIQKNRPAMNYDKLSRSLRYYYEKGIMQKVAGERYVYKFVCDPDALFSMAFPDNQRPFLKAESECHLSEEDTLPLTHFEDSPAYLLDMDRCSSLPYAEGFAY
# Chain of ETV1 (P50549 whole entry): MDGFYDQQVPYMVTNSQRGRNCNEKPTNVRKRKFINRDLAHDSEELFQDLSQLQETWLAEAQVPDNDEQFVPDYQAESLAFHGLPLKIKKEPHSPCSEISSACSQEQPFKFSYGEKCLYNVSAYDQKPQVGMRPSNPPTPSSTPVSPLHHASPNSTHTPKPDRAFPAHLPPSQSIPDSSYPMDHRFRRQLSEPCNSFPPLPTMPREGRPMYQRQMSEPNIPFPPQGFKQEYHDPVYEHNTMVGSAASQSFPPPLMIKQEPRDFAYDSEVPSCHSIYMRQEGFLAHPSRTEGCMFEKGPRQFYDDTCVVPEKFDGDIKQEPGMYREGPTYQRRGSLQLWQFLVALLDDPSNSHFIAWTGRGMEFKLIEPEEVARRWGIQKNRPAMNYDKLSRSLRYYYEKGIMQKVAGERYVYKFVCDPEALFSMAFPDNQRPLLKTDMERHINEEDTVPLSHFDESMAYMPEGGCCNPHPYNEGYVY
# Chain of CRX (O43186 whole entry): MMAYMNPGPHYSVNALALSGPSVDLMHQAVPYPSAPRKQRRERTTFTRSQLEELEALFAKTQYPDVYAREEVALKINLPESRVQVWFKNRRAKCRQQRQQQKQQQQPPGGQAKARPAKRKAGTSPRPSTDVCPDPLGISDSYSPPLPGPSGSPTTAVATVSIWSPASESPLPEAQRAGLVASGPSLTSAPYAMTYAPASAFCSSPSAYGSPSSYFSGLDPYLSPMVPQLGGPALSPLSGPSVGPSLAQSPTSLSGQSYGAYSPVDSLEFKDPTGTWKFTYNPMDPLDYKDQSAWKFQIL
# Chain of ELF4 (Q99607 whole entry): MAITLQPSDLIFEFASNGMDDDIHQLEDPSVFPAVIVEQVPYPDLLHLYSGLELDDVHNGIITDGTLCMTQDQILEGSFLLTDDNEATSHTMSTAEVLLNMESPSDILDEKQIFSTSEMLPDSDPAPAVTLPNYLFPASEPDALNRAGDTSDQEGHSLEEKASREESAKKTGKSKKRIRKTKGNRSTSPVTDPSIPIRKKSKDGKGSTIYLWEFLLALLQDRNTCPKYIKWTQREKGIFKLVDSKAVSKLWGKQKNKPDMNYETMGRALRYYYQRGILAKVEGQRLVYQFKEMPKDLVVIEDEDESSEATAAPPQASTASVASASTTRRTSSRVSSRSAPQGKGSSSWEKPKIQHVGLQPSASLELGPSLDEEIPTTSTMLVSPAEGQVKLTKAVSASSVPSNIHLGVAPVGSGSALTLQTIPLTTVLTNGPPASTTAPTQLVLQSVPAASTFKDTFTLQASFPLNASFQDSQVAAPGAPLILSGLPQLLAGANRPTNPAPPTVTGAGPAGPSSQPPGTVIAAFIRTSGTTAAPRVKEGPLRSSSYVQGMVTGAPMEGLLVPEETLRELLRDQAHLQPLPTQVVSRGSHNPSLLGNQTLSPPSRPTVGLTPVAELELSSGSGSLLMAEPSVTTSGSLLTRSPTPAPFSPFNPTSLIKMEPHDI
sequence,measurement,setting,value
TAATCT,binding signal,FLI1,"1.39 fold enrichment (6-mer frequency, TF over GST control)"
same,binding signal,ELK1,"1.34 fold enrichment (6-mer frequency, TF over GST control)"
same,binding signal,GABPA,"1.33 fold enrichment (6-mer frequency, TF over GST control)"
same,binding signal,ERG,"1.38 fold enrichment (6-mer frequency, TF over GST control)"
same,binding signal,ELF1,"1.4 fold enrichment (6-mer frequency, TF over GST control)"
same,binding signal,EHF,"1.44 fold enrichment (6-mer frequency, TF over GST control)"
same,binding signal,SPI1,"1.33 fold enrichment (6-mer frequency, TF over GST control)"
same,binding signal,SPIB,"1.4 fold enrichment (6-mer frequency, TF over GST control)"
same,binding signal,ELK3,"1.46 fold enrichment (6-mer frequency, TF over GST control)"
same,binding signal,FEV,"1.3 fold enrichment (6-mer frequency, TF over GST control)"
same,binding signal,ETV5,"1.44 fold enrichment (6-mer frequency, TF over GST control)"
same,binding signal,HSF1,"3.55 fold enrichment (6-mer frequency, TF over GST control)"
same,binding signal,SPIC,"1.3 fold enrichment (6-mer frequency, TF over GST control)"
same,binding signal,ELF4,"1.51 fold enrichment (6-mer frequency, TF over GST control)"
same,binding signal,ELK4,"1.4 fold enrichment (6-mer frequency, TF over GST control)"
same,binding signal,ETV2,"1.34 fold enrichment (6-mer frequency, TF over GST control)"
same,binding signal,ELF3,"1.57 fold enrichment (6-mer frequency, TF over GST control)"
same,binding signal,CRX,"5.78 fold enrichment (6-mer frequency, TF over GST control)"
same,binding signal,ETV1,"1.52 fold enrichment (6-mer frequency, TF over GST control)"
